Experimental data published in PubChem BioAssay.
Unmarked numbers belong to inactive results. No rule for the calls is given here.

Each molecule was assayed against Lethal factor (Bacillus anthracis) (UniProt P15917) (assay: Bacillus anthracis lethal factor inhibition, microsphere flow cytometry protease assay, validation at 10 µM (AID 588461)). Details: multiplex microsphere protease cleavage assay, hits give high values.
Lethal factor (Bacillus anthracis), sequence (P15917 whole entry, looked up): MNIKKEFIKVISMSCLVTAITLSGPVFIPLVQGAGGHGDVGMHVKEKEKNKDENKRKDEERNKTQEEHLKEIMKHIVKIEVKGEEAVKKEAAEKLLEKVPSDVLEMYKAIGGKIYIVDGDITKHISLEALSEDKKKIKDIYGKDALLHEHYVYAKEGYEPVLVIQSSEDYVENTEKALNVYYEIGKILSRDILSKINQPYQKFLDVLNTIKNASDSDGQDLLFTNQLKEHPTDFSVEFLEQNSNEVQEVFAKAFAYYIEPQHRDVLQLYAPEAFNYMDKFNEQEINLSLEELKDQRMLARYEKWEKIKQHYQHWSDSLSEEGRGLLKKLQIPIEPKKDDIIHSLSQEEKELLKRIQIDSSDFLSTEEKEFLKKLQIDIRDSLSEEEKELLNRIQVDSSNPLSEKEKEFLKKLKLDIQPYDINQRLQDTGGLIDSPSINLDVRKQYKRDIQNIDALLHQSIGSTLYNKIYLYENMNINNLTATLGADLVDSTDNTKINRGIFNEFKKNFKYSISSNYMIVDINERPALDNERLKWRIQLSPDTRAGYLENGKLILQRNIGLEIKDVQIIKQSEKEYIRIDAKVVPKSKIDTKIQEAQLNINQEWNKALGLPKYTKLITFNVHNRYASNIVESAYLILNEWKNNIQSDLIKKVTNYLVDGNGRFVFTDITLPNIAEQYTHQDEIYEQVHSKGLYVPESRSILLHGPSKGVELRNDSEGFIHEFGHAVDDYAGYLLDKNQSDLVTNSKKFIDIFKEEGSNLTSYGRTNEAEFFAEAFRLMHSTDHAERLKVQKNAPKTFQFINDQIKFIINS
`CC(C)(C)c1csc(N/N=C/c2cccnc2)n1` was tested, and the inhibition was 0.6%. In the case of `O=C(O)C1Sc2[nH]c(=O)sc2C2c3ccc(O)cc3OC(=O)C12` (configuration not stated), the inhibition is reported as -16.5%. `CCOC(=O)c1ccc2[nH]c(C)c(CCC(C)=O)c(=O)c2c1` showed an inhibition of 6%. `CC(=O)OCC(=O)C1=CCC2C3CCC4=CC(=O)C=CC4(C)C3(F)C(OC(C)=O)CC12C` (configuration not stated) gave an inhibition of 2.4%. Molecule `Cc1occc(=O)c1O` has an inhibition of -1.7%. With `O=C(O)CCC(=O)c1ccc(-c2ccccc2)cc1` the inhibition was 2.1%. `CC(=O)N[C@@H](CS)C(=O)O` was tested, and the inhibition was 2.4%. For `COc1cc2c(cc1O)CCN(C(=O)c1ccco1)C2C` (configuration not stated), the inhibition was 2.3%. `O=C(Oc1ccccc1)Oc1ccc2c(c1)oc(=O)c1ccccc12` was tested, and the inhibition was 0.9%. Molecule `O=C(Nc1cccc(C(=O)O)c1)/C(=C\c1ccccc1)NC(=O)c1ccccc1` has an inhibition of -0.8%. In the case of `CC(C)(C)C(=O)N1CCCC1C(=O)O` (configuration not stated), the inhibition is reported as -0.9%. With `COc1cc(/C=C(\C#N)C(=O)N2CCc3ccccc32)ccc1O` the inhibition was 0.9%. `O=C(NCCc1nc2ccccc2[nH]1)c1cccc(Br)c1` showed an inhibition of -7.9%. In the case of `O=C1c2ccccc2C(=O)N1/N=C/c1ccc(Oc2ccc([N+](=O)[O-])cn2)cc1`, the inhibition is reported as -1.7%. Work on `Cc1ccc(-n2cc(CNCCN3CCOC3=O)c(-c3ccc(F)cc3)n2)cc1` yielded an inhibition of -7.8%. In the case of `CSCCC(NC(C)=O)C(=O)Oc1ccc2c3c(c(=O)oc2c1)CCCC3` (configuration not stated), the inhibition is reported as -1.8%. With `Cc1cc(-c2ccccc2)nnc1NCCN1CCOCC1` the inhibition was -2.3%.
